The values that follow come from PubChem BioAssay AID1159580 (chemical genetic matrix, 2015).

This experiment can be described thus: chemical genetic growth profiling, strain panel (AID 1159580).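 Further: tested at 20 µM; growth read once vehicle control cultures reached saturation at 30 °C; 1 = growth at the plate median or of vehicle wells; lower values mean less growth of the strain.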 To be noted: growth OD.
[1] abbreviates: S. cerevisiae deletion strains, locus YNL322C, strain KRE1, active compounds read low.
Where [2] appears, read: S. cerevisiae deletion strains, locus YPL055C, strain LGE1, active compounds read low.
Where [3] appears, read: S. cerevisiae deletion strains, locus YPL241C, strain CIN2, active compounds read low.

SMILES strings stand for the structures. Hit rate of the full screen: of about 5,500 compounds, about 2,000 (36%) were called active. Not shown: some 18% with an inconclusive outcome. Some of the results follow. Values without a mark were called inactive. No stated cut-off is given here; in the data, active means normalized growth mostly below about 0.91 (no sharp cut-off); inconclusive means no clear call, values can overlap the other calls; inactive means mostly above about 0.92.

As for `COc1ccccc1N1CCN(C(=O)Nc2cc(Cl)cc(Cl)c2)CC1`, the normalized growth by setting is: (S. cerevisiae deletion strains, locus YAL013W, strain DEP1, active compounds read low) 0.934; (S. cerevisiae deletion strains, locus YBR229C, strain ROT2, active compounds read low) 0.988; (S. cerevisiae deletion strains, locus YCL061C, strain MRC1, active compounds read low) 0.927; (S. cerevisiae deletion strains, locus YDL101C, strain DUN1, active compounds read low) 0.967; (S. cerevisiae deletion strains, locus YDR150W, strain NUM1, active compounds read low) 0.854; (S. cerevisiae deletion strains, locus YEL061C, strain CIN8, active compounds read low) 0.914. Also, the normalized growth is 0.965 (S. cerevisiae deletion strains, locus YGR078C, strain PAC10, active compounds read low); 0.434 (active) (S. cerevisiae deletion strains, locus YHR030C, strain SLT2, active compounds read low); 0.97 (S. cerevisiae deletion strains, locus YHR087W, strain rtc3, active compounds read low); 0.971 (S. cerevisiae deletion strains, locus YJR043C, strain POL32, active compounds read low); 0.986 (S. cerevisiae deletion strains, locus YJR075W, strain HOC1, active compounds read low); 1.09 (S. cerevisiae deletion strains, locus YLR039C, strain RIC1, active compounds read low). Further, the normalized growth reads like this: (S. cerevisiae deletion strains, locus YLR058C, strain SHM2 (second series), active compounds read low) 1; (S. cerevisiae deletion strains, locus YLR085C, strain ARP6, active compounds read low) 0.511 (active); (S. cerevisiae deletion strains, locus YLR262C, strain YPT6, active compounds read low) 1.05; (S. cerevisiae deletion strains, locus YML094W, strain GIM5, active compounds read low) 0.823 (active); (S. cerevisiae deletion strains, locus YMR219W, strain ESC1, active compounds read low) 1; (S. cerevisiae deletion strains, locus YMR263W, strain SAP30, active compounds read low) 0.937. Further, the normalized growth reads like this: (S. cerevisiae deletion strains, locus YNL153C, strain GIM3, active compounds read low) 0.975; (S. cerevisiae deletion strains, locus YNL298W, strain CLA4 (second series), active compounds read low) 0.715 (active); under setting [1], 0.984; (S. cerevisiae deletion strains, locus YNR030W, strain Alg12, active compounds read low) 0.877 (active); (S. cerevisiae deletion strains, locus YOL006C, strain TOP1, active compounds read low) 0.857; under setting [2], 0.761 (active). Also, the normalized growth is, setting by setting: under setting [3], 0.716 (active); (S. cerevisiae deletion strains, locus YPR135W, strain CTF4, active compounds read low) 0.667; (S. cerevisiae strains, strain wild type, active compounds read low) 0.922.
Turning to `COc1ccccc1N1CCN(CCN(C(=O)c2ccc(I)cc2)c2ccccn2)CC1`, the normalized growth by setting is: (S. cerevisiae deletion strains, locus YAL040C, strain CLN3, active compounds read low) 0.976; (S. cerevisiae deletion strains, locus YCL061C, strain MRC1 (second series), active compounds read low) 0.988; (S. cerevisiae deletion strains, locus YDR363W, strain ESC2, active compounds read low) 0.943; (S. cerevisiae deletion strains, locus YER002W, strain NOP16, active compounds read low) 1.01; (S. cerevisiae deletion strains, locus YGR229C, strain SMI1, active compounds read low) 0.984; (S. cerevisiae deletion strains, locus YNL175C, strain NOP13, active compounds read low) 0.983. The normalized growth (S. cerevisiae deletion strains, locus YNL197C, strain WHI3, active compounds read low) was 0.996; the normalized growth (S. cerevisiae deletion strains, locus YNL224C, strain SQS1, active compounds read low) is 0.987; the normalized growth under setting [1] was 0.977; the normalized growth (S. cerevisiae deletion strains, locus YOR083W, strain WHI5 (second series), active compounds read low) was 0.997; the normalized growth under setting [2] was 0.964; the normalized growth under setting [3] was 0.995.
